In the library only some 2.3% were active in any assay of this set; here they are far more common.
Fam108B inh – blocks mouse Fam108B hydrolase in RBBP9 counter-screen; recombinant Fam108B, FP-Rh probe fluorescence polarization; inhibition, % at 9.51 µM; 300,000 tested, 0.33% active; AID 1947;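 active = inhibition above the screen mean inhibition plus 3 SD, computed separately per campaign, cut at about 18% in these data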;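 note: inhibitors lower polarization as less probe binds the enzyme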
PME-1 primary – PME-1 (human) inhibition; 320,000 tested, 0.53% active; inhibition, % at 5.9 µM; Q9Y570; recombinant PME-1, FP-Rh probe fluorescence polarization; AID 2130;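 active = inhibition above the campaign mean of all compounds plus 3 SD, cut at about 26% in these data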;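 note: competitive labeling of PME-1 active site by serine hydrolase directed probe; 0% = PME-1 with DMSO and 100% = wells lacking PME-1 enzyme; inhibitors block probe labeling so polarization falls and inhibition rises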
PAD4 FP inh – PAD4 (human) enzyme inhibition. inhibition, % at 6.36 µM. AID 485272. recombinant PAD4, RCA probe fluorescence polarization. 330,000 tested, 0.41% active. Q9UM07;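 active = percent inhibition above a cutoff equal to the mean of all tested compounds plus 3 SD, cut at about 15% in these data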;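 note: 0% = PAD4 with RCA probe and DMSO and 100% = probe without PAD4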
Target sequence (Q9UM07 whole entry, looked up): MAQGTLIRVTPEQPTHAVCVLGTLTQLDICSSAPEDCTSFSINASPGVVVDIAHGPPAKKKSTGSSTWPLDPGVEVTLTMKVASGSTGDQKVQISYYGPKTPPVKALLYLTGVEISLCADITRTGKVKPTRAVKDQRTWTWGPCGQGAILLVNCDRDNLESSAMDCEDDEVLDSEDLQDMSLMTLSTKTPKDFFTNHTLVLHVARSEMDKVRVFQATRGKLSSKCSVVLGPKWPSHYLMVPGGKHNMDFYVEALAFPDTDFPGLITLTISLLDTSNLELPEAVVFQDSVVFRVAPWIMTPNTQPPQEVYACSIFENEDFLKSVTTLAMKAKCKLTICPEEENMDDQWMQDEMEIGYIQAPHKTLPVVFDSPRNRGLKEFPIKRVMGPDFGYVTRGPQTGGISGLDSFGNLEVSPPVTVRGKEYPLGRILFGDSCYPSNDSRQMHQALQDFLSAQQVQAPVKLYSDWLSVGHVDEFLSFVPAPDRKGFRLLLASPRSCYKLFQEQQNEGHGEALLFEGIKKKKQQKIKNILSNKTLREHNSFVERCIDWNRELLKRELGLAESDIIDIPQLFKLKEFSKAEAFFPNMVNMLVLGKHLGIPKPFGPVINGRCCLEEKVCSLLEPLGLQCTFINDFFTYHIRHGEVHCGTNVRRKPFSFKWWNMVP
pPAFAH FP inh – inhibitors of human plasma PAF acetylhydrolase (pPAFAH); inhibition, % at 3.39 µM; recombinant pPAFAH, FP-rhodamine probe fluorescence polarization; 330,000 tested, 1.5% active; Q13093;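 active = inhibition above the mean inhibition across the screen plus 3 SD, cut at about 25% in these data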;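 note: inhibitors block binding of the rhodamine activity-based probe so polarization drops; 0% = enzyme with DMSO and 100% = wells lacking pPAFAH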
GSTO1 inh – counter-screen for RBBP9 inhibitors: inhibitors of human GSTO1 | P78417 | recombinant GSTO1, activity-based probe fluorescence polarization | inhibition, % at 5.96 µM | 300,000 tested, 1.1% active;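 active = inhibition above the campaign mean inhibition plus 3 SD, cut at about 35% in these data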;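 note: 0% = GSTO1-1 with DMSO and 100% = wells lacking GSTO1-1 enzyme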
Fam108b inh conf – confirmation of mouse Fam108b serine hydrolase inhibitors; shares compounds with Fam108B inh; recombinant Fam108b, FP-Rh probe fluorescence polarization; inhibition, % at 9.51 µM; 930 tested, 44% active; AID 1978;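 active = inhibition above a limit from the primary screen, the mean over all compounds plus 3 SD, cut at about 19% in these data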;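 note: 0% = median of active Fam108b wells and 100% = catalytically dead S170A mutant; inhibitors free the probe so polarization falls as inhibition rises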
Fam108b ABPP HTS – inhibits mouse Fam108b in gel-based ABPP; shares compounds with Fam108B inh; recombinant Fam108b, fluorophosphonate probe; inhibition, % at 20 µM; 260 tested, 44% active; in the data active = inhibition above about 40%
GSTO1 confirm – confirmation of human GSTO1 inhibitors; inhibition, % at 5.96 µM; 2,400 tested, 54% active; AID 2176; shares compounds with GSTO1 inh; recombinant GSTO1, probe fluorescence polarization;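 active = inhibition above the primary screen's cutoff, its mean inhibition plus 3 SD, cut at about 35% in these data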;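 note: loss of polarization as inhibitors block binding of rhodamine sulfonate ester activity probe; 0% = GSTO1 with DMSO and 100% = wells lacking GSTO1 enzyme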
pPAFAH confirm – confirmation of human plasma PAF acetylhydrolase (pPAFAH) inhibitors | 2,300 tested, 72% active | recombinant pPAFAH, FP-Rh probe fluorescence polarization | inhibition, % at 3.39 µM | shares compounds with pPAFAH FP inh;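 active = mean inhibition of the triplicate above the hit cutoff set for the earlier primary screen, cut at about 25% in these data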;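 note: 0% = enzyme with DMSO and 100% = wells lacking pPAFAH enzyme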
Numbers without * were called inactive; · = no result given.

SMILES | Fam108B inh | PME-1 primary | PAD4 FP inh | pPAFAH FP inh | GSTO1 inh | Fam108b inh conf | GSTO1 confirm | pPAFAH confirm | others
CCN1CCN(c2ccc(NC(=O)c3ccc4c(c3)[nH]c(=O)n4Cc3ccc(OC)cc3)cc2)CC1 | 1.9 | 3.1 | 1.9 | 1.8 | 5.0 | · | · | ·
COc1ccc(-n2c(O)c(/C=N/NS(=O)(=O)c3ccc(C)cc3)c3ccccc3c2=O)cc1OC | -53.1 | -59.2 | -45.5 | -4.3 | -31.6 | · | · | ·
Cc1[nH]c2ccccc2c1/C=N/NC(=O)c1cccc(S(=O)(=O)Nc2cccc(C(F)(F)F)c2)c1 | 40.5* | 20.6 | 0.5 | 39.7* | -30.5 | 32.0* | · | 40.1*
Cc1ccc(Cl)cc1NC(=O)CSc1sc2c(O)cc(=O)[nH]c2c1C#N | -2.5 | -20.5 | -0.4 | 20.4 | 9.9 | · | · | ·
O=C1NC(=S)/C(=C\c2ccc(-c3ccccc3Cl)o2)S1 | 28.8* | 37.0* | -3.5 | 69.5* | 35.3* | 45.3* | · | 79.0* | Fam108b ABPP HTS=65.0*
C/C(=N\NC(=O)c1cc(O)cc(O)c1)c1ccc(NC(=O)Cc2ccccc2)cc1 | 26.6* | 1.6 | -1.0 | 45.1* | 37.8* | 9.7 | 46.7* | 15.1
O=C(Nc1ccccc1)c1ccc2nc(-c3ccco3)c(-c3ccco3)nc2c1 | 47.7* | 8.1 | -18.6 | 65.6* | 57.3* | 8.5 | 12.8 | 21.6
Cc1ccc(N/C(=C\C(=O)c2ccccc2)C(=O)O)cc1 | -0.1 | -5.0 | -1.3 | 0.3 | 5.8 | · | · | ·
CC1=C(C(=O)OCC2CCCO2)C(c2ccncc2)C2=C(CC(C)(C)CC2=O)N1 (stereo unspecified) | -6.5 | -8.5 | 5.3 | -1.6 | 4.1 | · | · | ·
COc1cc(-c2c(NC(=O)c3ccco3)oc3ccccc3c2=O)cc(OC)c1OC | 2.7 | -3.1 | 0.9 | 0.1 | -1.2 | · | · | ·
O=c1c(O)cccc2cc(O)c(O)c(O)c12 | 48.8* | 19.4 | -6.7 | 93.6* | 51.0* | 31.1* | 71.6* | 87.9* | Fam108b ABPP HTS=0.0
CC12CCC(C(=O)N(CC(O)CN3CCCCCC3)C1=O)C2(C)C (stereo unspecified) | 1.8 | 0.0 | 1.7 | 2.0 | 6.7 | · | · | ·
CCc1noc(C)c1C(=O)N1CCN(S(=O)(=O)c2c(C)c(C)cc(C)c2C)CC1 | 2.3 | 5.6 | -3.9 | 3.7 | 2.7 | · | · | ·
Cc1cc(SCC(=O)c2ccc(O)c(O)c2)n2nc(C)c(-c3ccccc3)c2n1 | 18.3* | 15.1 | -2.0 | 71.8* | 35.5* | -16.5 | · | 88.4*
Cc1ccc(C(C)C)c(OCc2ccc(C(=O)N/N=C/c3ccc(O)c(O)c3)cc2)c1 | 34.7* | 37.5* | -0.1 | 61.2* | -25.4 | -25.4 | · | 84.1*
CC(=O)c1ccc(NC(=O)c2ccc3nc(-c4ccco4)c(-c4ccco4)nc3c2)cc1 | 40.3* | 4.9 | -15.9 | 62.0* | 67.6* | 28.9* | 29.0 | 50.5*
Cc1ccc(C(C)C)c(OCc2ccc(C(=O)N/N=C/c3cccc(O)c3O)cc2)c1 | 28.2* | 49.4* | -3.9 | 54.2* | -31.5 | 10.0 | · | 51.7*
O=C(NCCc1ccccc1)C1COc2ccccc2O1 (stereo unspecified) | 3.2 | 11.8 | 5.1 | -2.0 | 0.2 | · | · | ·
C=CCn1c(SCC(=O)c2cccs2)nnc1-c1cccc(OC)c1 | -2.9 | 0.5 | 1.1 | 9.8 | -2.8 | · | · | ·
O=C(NCc1ccccc1)c1ccc2nc(-c3ccco3)c(-c3ccco3)nc2c1 | 19.5* | 16.2 | -12.8 | 71.1* | 67.2* | 17.6 | 24.2 | 58.2*
Cc1cc(C)cc(NS(=O)(=O)c2ccc(NC(=O)c3ccccc3C(=O)O)cc2)c1 | 0.1 | 4.3 | -4.6 | 8.9 | -1.3 | · | · | ·
COC(=O)c1ccc(=O)c2nc3/c(=C/O)c(O)cc(=O)c3[nH]c12 | 33.4* | 14.3 | 14.2 | 91.5* | 74.7* | 48.5* | 71.1* | 91.3*
O=C1NN(c2ccccc2)C(=O)/C1=C/c1ccc(Sc2cccc3ccccc23)o1 | 29.2* | 9.9 | 0.6 | 43.2* | 48.8* | 4.2 | 65.5* | 36.1*
O=C(N/N=C/c1ccc(O)c(O)c1)c1ccc(CSc2cccc3cccnc23)cc1 | 43.5* | 53.7* | -13.8 | 69.5* | 22.0 | 25.9* | · | 86.4*
Cc1ccc2c(c1)N(CC(=O)NCCCN1CCCCC1)C(=O)CO2 | 1.2 | -2.6 | 0.8 | -0.6 | -0.4 | · | · | ·
COc1ccc(NC(=O)NCC(C)CSc2ccc(C)cc2)c(OC)c1 (stereo unspecified) | -1.2 | 10.2 | -0.5 | 3.6 | 0.8 | · | · | ·

Compound activity (PubChem)
